Assay outcomes deposited in PubChem BioAssay by National Center for Advancing Translational Sciences (NCATS).
Most compounds without a hit are left out; they make up all but 14% or so of the library.
HSD17B inhib: blocks hydroxysteroid 17-beta dehydrogenase activity; Q99714; recombinant HSD17B10, NADH fluorescence kinetic; Potency, µM (titrated, usually from 57.1 µM), for the others: at the top dose activity change, negative = inhibition, actives largely listed as inhibitors; actives 7.6% (n = 75,000); AID 893;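 also: the protocol describes HADH2 (HSD17B10) and not the HSD17B4 of the title; potency is read from the fitted curve at half-maximal effect; % is scaled to controls: 0 for no effect and ±100 for the full control effect; nearly all actives have a fitted effect of over 70% in size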
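20 nM HADH2, pH 9.0 Tris/Tween; cpd preinc 15 min RT; start w/ 1 mM NAD+ + 90 uM b-hydroxybutyryl-CoA; kinetic fluor ex360/em450 q30s x 4 min; delta last-first.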
A350 autofl: compound fluoresces in the Alexa 350 spectral region | Compound autofluorescence, 340/450 nm, Alexa 350 dye-equivalents; active compounds read high | max dye-equivalent concentration, M | actives 11% (n = 59,000); in the data active = max dye-equivalent concentration above about 10 nM; inconclusive = mostly about 1.1 nM to 9.6 nM
HADH2 inhib: HADH2 (human) dehydrogenase inhibition; Q99714; recombinant HADH2, NADH fluorescence, beta-hydroxybutyryl-CoA; Potency, µM (highest dose often 57.1 µM), for inactives: at the highest dose activity change, negative = inhibition, usual class: inhibitors; actives 3.4% (n = 73,000); AID 886; also: potency is read from the fitted curve at half-maximal effect; % is scaled to controls: 0 for no effect and ±100 for the full control effect; nearly all actives have a fitted effect of over 60% in size
Target sequence (Q99714 whole entry, looked up, one chain of several): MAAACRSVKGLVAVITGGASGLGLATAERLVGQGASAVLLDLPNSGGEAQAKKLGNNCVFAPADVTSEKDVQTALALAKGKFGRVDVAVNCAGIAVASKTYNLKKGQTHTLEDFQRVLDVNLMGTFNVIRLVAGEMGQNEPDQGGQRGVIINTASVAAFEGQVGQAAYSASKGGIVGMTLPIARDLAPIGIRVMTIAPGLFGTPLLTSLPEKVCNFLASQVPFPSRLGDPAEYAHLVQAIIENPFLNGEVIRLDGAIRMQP
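Activity measured as NADH fluorescence gain (360/450 nm), taken as the change between first and last reads of a 4-min kinetic run. Conditions: pH 9.0 Tris buffer, 20 nM E. coli-expressed His-tagged enzyme, 1 mM NAD+, 90 uM beta-hydroxybutyryl-CoA; 15-min compound preincubation.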
CRE Fsk mod: modulators of forskolin-stimulated CRE signaling in CHO cells; CHO CRE-bla reporter (cAMP response element driving beta-lactamase), forskolin EC10, beta-lactamase ratio; Potency, µM (highest dose often 38.2 µM), inactives show at the highest dose activity change, negative = inhibition, most hits filed as activators; actives 2.5% (n = 71,000); active = well fitted activation curve with a large enough effect in the signal ratio, with a control signal flat, not every such curve was filed as active; inconclusive = small, poorly fitted or top-dose-only effect, or effect the other way, or a change in a side signal; the % refers to the signal ratio; also: potency is read from the fitted curve at half-maximal effect; % of control where 0% means no effect
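Forskolin analogue NKH 477 at EC10 stimulated CRE-driven beta-lactamase in CHO cells alongside compound dilution series. Beta-lactamase was measured with CCF4, excitation 405 nm, emission ratio 460/530 nm.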
AID923: qHTS Assay for Allosteric/Competitive Inhibitors of Caspase-1: Spectroscopic Profiling in AFC Spectral Region. compound fluorescence, AFC spectral region (405/520 nm). Potency, µM (titrated, usually from 57.5 µM), for inactives: top-dose fluorescence increase, actives largely listed as activators. actives 1.1% (n = 75,000). AID 923, 2007; also: potency is read from the fitted curve at half-maximal effect; 0% is about no effect
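Baseline compound fluorescence (AFC region, 405 nm ex/520 nm em) taken from the intercept of kinetic reads with 50 nM caspase-1 and 5 uM Ac-WEHD-AFC; normalized to an on-plate AFC standard curve; compounds titrated up to 57 uM.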
4-MU autofl: compounds fluorescent in 4-MU spectral region; compound autofluorescence, 340/450 nm, 4-MU equivalents; active compounds read high; AID 589; max dye-equivalent concentration, M; actives 11% (n = 59,000); in the data active = max dye-equivalent concentration above about 10 nM; inconclusive = mostly about 1.1 nM to 9.6 nM
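Compounds in 100 mM Tris, pH 8.0, sat 15 min at room temperature before fluorescence was read at 340 nm excitation/450 nm emission; a per-plate six-point 4-MU standard curve converted signals to dye-equivalent concentration at each compound concentration.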
The depositor's hits bear a star; i = inactive; ? = inconclusive; · = not tested or not shown; [ ] = another dose, or the depositor's remark. Unless noted, calls follow the shape of the dose curve; as a rule, active = well fitted curve in the direction sought with a large enough effect; inconclusive = small, poorly fitted or top-dose-only effect, or another doubt; inactive = no such curve, though single readings can be large; an effect the other way counts as inactive or inconclusive.

SMILES | HSD17B inhib | A350 autofl | HADH2 inhib | CRE Fsk mod | AID923 | 4-MU autofl
COc1ccc(C(c2sc3nc(C)nn3c2O)N2CCC(O)CC2)cc1OC (centres undefined) | -12% | · | -24% | 3.2µM* | -4% | ·
O=C1NC(=O)C(CC(=O)N(Cc2ccco2)C2(C(=O)NC3CCCCC3)CCCCC2)N1 (centres undefined) | 5% | i | 1% | 30% | -2% | i
Cc1ocnc1C(=O)Nc1ccc(Cl)cc1 | -23% | 2e-08M* | 5% | -19% | 2% | 1.9e-08M*
CCc1c(C)nc2cc(-c3ccc(OC)c(OC)c3)nn2c1N1CCCC1 | -7% | ? | -5% | ? | 1% | i
COc1ccc(-c2nc(C#N)c(NCCCN(C)C)o2)cc1OC | 32µM* | 1.8e-08M* | 32µM* | 6% | 1% | 1.5e-08M*
O=C(Cn1nnc2c(cnn2-c2ccccc2)c1=O)NCc1cccs1 | -25% | 6.7e-08M* | 6% | -3% | 3% | 7.6e-08M*
O=C(C1CCN(S(=O)(=O)c2cccc3nsnc23)CC1)N1CCc2ccccc2C1 | -2% | 2.6e-08M* | 4% | ? | 0% | 2.6e-08M*
NC(=O)SCC(=O)Nc1ccc2ncccc2c1 | -2%[11.4 µM] | i | ? | ? | 0%[11.5 µM] | i
O=C(Nc1nc(-c2ccco2)c(-c2ccco2)s1)C1CC(=O)N(c2ccc3c(c2)OCCO3)C1 (centres undefined) | 1.3µM* | 2.5e-08M* | 4µM* | ? | 5% | 2.1e-08M*
Cc1nn(-c2ccccc2)c2sc(C(=O)OC3CCOC3=O)cc12 (centres undefined) | 32µM* | i | ? | ? | 0% | i
CCC(Sc1ncccc1C(=O)OCCN1CCCC1=O)C(=O)NCc1ccco1 (centres undefined) | -6% | 1.9e-08M* | ? | 2% | 1% | 1.5e-08M*
CCCCCn1c(CN2CCCCC2CC)nc2c1c(=O)n(C)c(=O)n2C (centres undefined) | 20µM* | · | 16% | 2% | -5% | ·
COc1ccc(C(c2sc3ncnn3c2O)N2CCN(c3ccccc3F)CC2)cc1OC (centres undefined) | -8% | · | -5% | ? | 0% | ·
COc1ccc(O[C@H]2C=C[C@@H](c3ccccc3)O[C@H]2COC(=O)CC/C(C)=N\OC[C@@H](C)[C@H](OCc2ccccc2)C(C)C)cc1 | -5%[11.4 µM] | · | -1%[11.4 µM] | · | 0%[11.5 µM] | ·
Cc1nn(-c2ccccc2)c2sc(C(=O)O)cc12 | 9% | i | -12% | ? | -1% | i
CCOc1cc2[nH]c(=S)n(CCCOC)c(=O)c2cc1OCC | -9% | ? | -25% | 13µM* | 1% | i
CC(C)C[C@@H](CC(=O)N[C@@H](CCC(=O)O)CC(=O)O)NC(=O)[C@@H]1CCCC[C@H]1NC(=O)C[C@@H](NC(=O)C[C@H](Cc1ccccc1)NC(=O)[C@@H]1CNCC[C@H]1N)C(C)C | · | · | 4% | 1% | · | ·
O=S(=O)(c1ccc2c(c1)OCCO2)N1CCN(c2cccc(Cl)c2)CC1 | -2% | i | 5% | ? | 0% | i
CC1=C(/C=C\C(=O)O)C(C)(C)CCC1 | 2%[11.4 µM] | i | 7%[11.4 µM] | -7%[7.6 µM] | 0%[11.5 µM] | i
CCN1CCN(c2nc3c(C)cccn3c(=O)c2/C=C(\C#N)S(=O)(=O)c2ccccc2)CC1 | · | 2e-08M* | · | · | · | 1.6e-08M*
CC(NC(=O)c1cc2c(=O)n(C)c3ccccc3c2n1C)c1ccc2c(c1)OCCO2 (centres undefined) | ? | · | -3% | ? | 0% | ·
Cc1cc2ccc(=O)oc2cc1OC[C@@H](O)C(C)(C)O | 13µM* | 4.8e-06M* | 1.3µM* | 23% | -1% | 4.5e-06M*
C/C(CCC(=O)OC[C@@H]1O[C@H](C#Cc2ccccc2)C=C[C@@H]1Oc1ccc(C)cc1)=N/OC[C@@H](O)COCc1ccco1 | 1%[11.4 µM] | · | 12%[11.4 µM] | · | 2%[11.5 µM] | ·
C/C(CCN1CCc2nc(-c3ccccc3)c(-c3ccccc3)cc2C1)=N\O[C@@H](C)CN1CCCCc2nc(C)c(C)cc21 | 4%[11.4 µM] | · | 10%[11.4 µM] | · | 4%[11.5 µM] | ·
O=C(Oc1ccccc1)N1CCC2(CC1)CN(c1ccncc1)C2 | 2% | i | -5% | 16% | -3% | i
SMILES | HSD17B inhib | A350 autofl | HADH2 inhib | CRE Fsk mod | AID923 | 4-MU autofl
Cc1c(=O)n(OCc2ccccc2F)c2ccccc2[n+]1[O-] | -26% | 4.1e-08M* | -11% | ? | 2% | 4.5e-08M*
Cn1c(SCc2ccccc2Cl)nnc1-c1cnccn1 | 25µM* | 7.6e-08M* | -7% | 8% | 7% | 1.9e-07M*
CCOC(=O)c1c(NC(=O)CSc2nnc(-c3cccnc3)n2Cc2ccco2)sc(C)c1C | -22% | i | ? | 4µM* | 2% | i
CN1CC[C@@]2(CCCN(C(=O)c3cccc(F)c3)C2)C1 | -10% | i | 8% | 2% | 0% | i
CC(Nc1ncnc2nc[nH]c12)c1ccccc1 (centres undefined) | 32µM* | · | -21% | ? | 1% | ·
CC1(C)NC(=O)N(CC(O)Cn2nnc3ccccc32)C1=O (centres undefined) | · | 3.4e-06M* | · | · | · | 3.1e-06M*
COc1ccc(Oc2coc3cc(OC(=O)N4CCOCC4)ccc3c2=O)cc1 | -1% | i | 6% | 1% | -1% | i
C=CCn1c(=O)c(C(=O)NCCN(CC)CC)c(O)c2ccccc21 | · | ? | · | · | · | i
CCc1c(C)nc2cc(-c3cc(OC)cc(OC)c3)nn2c1N1CCCC1 | ? | 1.9e-08M* | ? | 2.5µM* | 0% | 3.2e-08M*
O=C(NCc1ccco1)c1cc2cc3ccc(Cl)cc3nc2o1 | ? | ? | -11% | 2µM* | 2% | ?
c1ccc(COCc2ccccc2)cc1 | 2% | · | 4% | -4% | 0% | ·
Cc1cc2nc(NC3=NCN(CCN4CCOCC4)CN3)nc(C)c2cc1C | -10% | i | 13% | 28% | 3% | i
CCOC(=O)c1ccccc1NC(=O)c1c(O)c2ccccc2n(CC)c1=O | ? | 1.7e-07M* | 86% | ? | -2% | 9.5e-08M*
COc1ccccc1N1CCN(c2nc(N)c(C#N)c(CC#N)c2C#N)CC1 | -5% | i | -16% | 23% | 6% | i
Cc1cc(Nc2nc3ccccc3[nH]c2=O)n(-c2ccccc2)n1 | ? | 4.3e-08M* | -10% | ? | 0% | 3.4e-08M*
CCOC(=O)c1[nH]c2ccc(F)cc2c1NC(=O)c1cc(OC)c(OC)c(OC)c1 | 23% | i | 10% | 6.3µM* | -1% | i
CCOC(=O)c1ccccc1NC(=O)c1ccc(NS(C)(=O)=O)cc1 | 2% | i | 6% | 13µM* | -2% | i
O=C(c1ccc(Cc2nc3ccccc3[nH]2)cc1)N1CCCCC1 | 2% | · | 11% | · | 2% | ·
CN1CCc2c(sc3c2c(=O)n(-c2ccccc2)c2nncn32)C1 | ? | 1.5e-08M* | ? | -6% | 12% | 1.3e-08M*
C[C@H](OP(=O)(O)O)[C@H](N)C(=O)O | 9%[11.4 µM] | i | -3%[11.4 µM] | -5%[7.6 µM] | 2%[11.5 µM] | i
COc1ccccc1CCn1c(=O)c(-c2cc(F)cc(F)c2)nc2cncnc21 | 25% | i | 7% | ? | 3% | i
CN1CCN(c2ncnc3c2[nH]c2ccc(F)cc23)CC1 | · | 7e-08M* | · | · | · | 6.2e-08M*
O=C(Nc1ccc(N2CCOCC2)cc1)Nc1cnsn1 | -3% | i | 10µM* | -6% | -1% | i
